Assay outcomes as filed in PubChem BioAssay.
Most compounds without a hit are left out; they make up all but 21% or so of the library.
Pf growth 96h: P. falciparum growth inhibition at 96 hour, primary screen for plastid delayed-death inhibitors | P. falciparum luciferase reporter growth, 96 h | Potency, µM (titrated, usually from 28.7 µM), inactives show at the highest dose activity change, negative = inhibition, usual class: inhibitors | 6.9% of 320,000 active; further: potency means the concentration at half of the fitted maximal effect; on the % scale 0 is the no-effect control and ±100 the full control effect
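Luminescence readout: decreased luciferase signal marks inhibited growth of reporter-expressing P. falciparum in infected red cells (2% hematocrit, 0.05% parasitemia final), exposed to compound two generations (96 h, 37 C, 5% CO2).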
CHX counter: counter-screen for Shiga toxin inhibitors: cycloheximide protein synthesis inhibition; cell reporter, cycloheximide protein synthesis inhibition counterscreen; max response, %; 12% of 300,000 active; in the data active means max response mostly above about 13%, no sharp cut-off; inactive means mostly below about 14%; further: read at 38.3 µM for the half of the compounds with a filed dose; 0% is about no effect
NS1 function inh: blocks influenza NS1 protein function; Potency, µM (doses to about 46.1 µM), for inactives: at the highest dose activity, positive = more growth; 0.4% of 270,000 active; AID 2326; calls by dose curve; further: potency means the concentration at half of the fitted maximal effect; actives are rising curves; nearly all actives have a fitted effect of over 50% in size
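Read-out: OD600 growth recovery of NS1-expressing budding yeast. Cells grown overnight at 30C in -URA glucose medium, washed, resuspended and diluted 1:100 in 2% galactose assay medium, pH 6.0. Same strain lacking NS1 served as positive control.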
Pf growth 48h: P. falciparum growth inhibition at 48 hours (one generation); P. falciparum luciferase growth in erythrocytes, 48 h; AID 504832; Potency, µM (doses to about 28.7 µM), for inactives: at the top dose activity change, negative = inhibition, actives largely listed as inhibitors; 5.9% of 310,000 active; further: potency means the concentration at half of the fitted maximal effect; on the % scale 0 is the no-effect control and ±100 the full control effect
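Luciferase-expressing P. falciparum in infected erythrocytes (2% hematocrit, 0.1% parasitemia final) in RPMI 1640/0.5% Albumax were exposed to compound for 48 hours at 37 C, 5% CO2; growth read as luminescence.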
Shiga inhibitor: Shiga toxin inhibition. Vero cells, Shiga toxin protein synthesis inhibition reporter. inhibition, % at 38.7 µM. 9.2% of 290,000 active. AID 2315; in the data active means inhibition mostly above about 28%, no sharp cut-off; inactive means mostly below about 43%; further: 0% is about no effect
Numbers without * were called inactive; [ ] = another dose, or the depositor's remark. Unless noted, the call rests on the fitted dose curve; in most records, active means well fitted inhibition curve with a large enough effect; inconclusive means small, poorly fitted or top-dose-only effect, or another doubt; inactive means no such curve, though single readings can be large or run the other way.

CCN(CC)c1ccc(NC(=O)c2ccc3c(c2)OCO3)cc1 was read as Pf growth 96h inconclusive, CHX counter 55*, NS1 function inh 3%, Pf growth 48h -3% and Shiga inhibitor 58*.
For COc1ccc(-c2cc3c(=O)n(CC(=O)NCc4ccc(Cl)cc4)ncn3n2)cc1 the results were Pf growth 96h 2%, CHX counter 4, NS1 function inh 1%, Pf growth 48h 2% and Shiga inhibitor 14.
For COc1ccc(SC[C@H](Cc2ccccc2)N2CC[C@@H](C(C)(C)C)CCC2=O)cc1 the results were Pf growth 96h inconclusive and Pf growth 48h 12µM*.
`Cc1nnc2sc(SCc3cccc(Cl)c3)nn2c1=O` gave Pf growth 96h 2.1µM*, CHX counter 9, Pf growth 48h 5.9µM* and Shiga inhibitor -12.
`COc1ccc(S(=O)(=O)n2nc(-c3cc(OC)c(OC)c(OC)c3)cc2N)cc1OC` gave Pf growth 96h inconclusive, CHX counter 0, NS1 function inh -25%, Pf growth 48h inconclusive and Shiga inhibitor 2.
CNc1nc(N)nc(OC(C(F)(F)F)C(F)(F)F)n1 was read as Pf growth 96h 49%, CHX counter -6, Pf growth 48h 3% and Shiga inhibitor 37.
Screening Cc1cccc(NC(=S)NNC(=O)Cc2ccccc2)c1 returned Pf growth 96h -3%, CHX counter -6, NS1 function inh 1%, Pf growth 48h 3% and Shiga inhibitor -10.
For Cc1ccc2nc(CSc3nc(C)ccc3C#N)[nH]c2c1 the results were Pf growth 96h -63%, CHX counter 17*, NS1 function inh -95% and Shiga inhibitor 21.
For Cc1ccc(NC(=O)C(OC(=O)c2cc(C)oc2C)c2ccccc2)cc1 (centres undefined) the results were Pf growth 96h inconclusive, CHX counter 2, NS1 function inh 5%, Pf growth 48h 5% and Shiga inhibitor -3.
`Cc1ccc(/C=N\NC(=O)Cc2noc3ccccc23)cc1` gave Pf growth 96h 61%, CHX counter -3, NS1 function inh 1%, Pf growth 48h 39% and Shiga inhibitor -4.
Cc1noc(C)c1COC(=O)CCCc1nc2ccccc2s1 was read as Pf growth 96h 5.2µM*, CHX counter -3, NS1 function inh -10%, Pf growth 48h -18% and Shiga inhibitor -8.
For COc1ccc(NC(=O)C(C)Oc2ccc(/C(C)=N\O)cc2)cc1 (centres undefined) the results were Pf growth 96h 61%, CHX counter 0, NS1 function inh -8%, Pf growth 48h inconclusive and Shiga inhibitor -4.
`Cc1ccc2nc(-c3ccc(O)cc3)oc2c1` gave Pf growth 96h inconclusive, CHX counter 19*, NS1 function inh -4%, Pf growth 48h 249% and Shiga inhibitor 14.
`O=C(N/N=C/c1ccncc1)C1CC1(c1ccccc1)c1ccccc1` (centres undefined) gave Pf growth 96h 5.2µM*, CHX counter 2, NS1 function inh -8%, Pf growth 48h inconclusive and Shiga inhibitor 11.
O=C(NN=C1CCCC1)c1n[nH]c2c1CCCC2 was read as Pf growth 96h 1%, CHX counter 32*, NS1 function inh 5%, Pf growth 48h 50% and Shiga inhibitor 59*.
For Cc1noc(C)c1-c1ccc2ncnc(NCc3cccc(Cl)c3)c2c1 the results were CHX counter 7 and Shiga inhibitor 9.
Screening CCN(CC)CCNC(=O)C(=O)Nc1ccc2c(c1)N(S(=O)(=O)c1cccs1)CCC2 returned Pf growth 96h inconclusive and Pf growth 48h 15µM*.
Screening Cc1c(C(=O)N2CCN(c3ccccn3)CC2)oc2c(F)cccc12 returned Pf growth 96h 2.3µM*, CHX counter 20, NS1 function inh -44%, Pf growth 48h 10µM* and Shiga inhibitor -6.
`COc1cccc(Nc2nnc(SCc3nc4ccccc4s3)s2)c1` gave Pf growth 96h 64%, CHX counter 65*, NS1 function inh -1%, Pf growth 48h 146% and Shiga inhibitor 109*.
Screening Oc1ccccc1-c1cc(C(F)(F)C(F)F)[nH]n1 returned Pf growth 96h 16%, CHX counter 22*, NS1 function inh -24%, Pf growth 48h inconclusive and Shiga inhibitor 28*.
For CCCN(CCC)C(=S)NC(=O)c1ccc(-c2ccccc2)cc1 the results were Pf growth 96h inconclusive, CHX counter 14, NS1 function inh 23%, Pf growth 48h inconclusive and Shiga inhibitor 13.
Screening CC(C)(C)N(CC#CCC1(O)c2ccccc2-c2ccccc21)CCO returned Pf growth 96h 12µM*, CHX counter -1, NS1 function inh 6%, Pf growth 48h inconclusive and Shiga inhibitor 19.
For O=C(COC(=O)c1ccccc1Cl)Nc1nccs1 the results were Pf growth 96h 62%, CHX counter 11*, NS1 function inh 15%, Pf growth 48h 37% and Shiga inhibitor 18.
Screening Cc1ccc(C(=O)Nc2ccc(N3CCN(S(C)(=O)=O)CC3)cc2)cc1 returned Pf growth 96h 16%, CHX counter 10, NS1 function inh 4% and Shiga inhibitor -3.
C=CCNc1nc(Nc2ccc([N+](=O)[O-])cc2)nc(OC)n1 was read as Pf growth 96h 155%, CHX counter 8, Pf growth 48h inconclusive and Shiga inhibitor 37.
Screening Fc1ccc(Cn2cccc2C2=NC(c3ccccc3)CO2)cc1 (centres undefined) returned Pf growth 96h inconclusive, CHX counter 69*, Pf growth 48h 8% and Shiga inhibitor 75*.
For CC(=O)c1cccc(S(=O)(=O)NC2CCSc3ccccc32)c1 (centres undefined) the results were Pf growth 96h -20%, CHX counter -1, NS1 function inh 17%, Pf growth 48h inconclusive and Shiga inhibitor 3.
For CCOC(=O)c1ccc(NC(=O)N2CCCCCC2)cc1 the results were Pf growth 96h -4%, CHX counter 76*, NS1 function inh -13%, Pf growth 48h 214% and Shiga inhibitor 123*.
`COc1ccc(SC[C@H](CC(C)C)N2CCN(CCc3ccccc3)CCC2=O)cc1` gave Pf growth 96h inconclusive, CHX counter 13*, NS1 function inh -10%, Pf growth 48h inconclusive and Shiga inhibitor 44*.
c1ccc(-n2ncc3c(NCc4ccc5c(c4)OCO5)ncnc32)cc1 was read as Pf growth 96h inconclusive, CHX counter 20*, NS1 function inh -4%, Pf growth 48h -1% and Shiga inhibitor 42*.
